In PubChem BioAssay (NCI):
Values joined by “and” are separate entries in the source; they are usually repeats but may differ in a detail not shown here. Equal values may be shown once. The panel holds about 83,000 compounds, 20% with a hit somewhere; the sample as a whole holds those more often.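 Method: cells in 96-well plates; compound added at one concentration; 48 h incubation; percent growth measured; values under 10 scored active.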 Active and inactive are the calls of the source.

Each compound was assayed on MDA-MB-435 melanoma (assay: NCI-60 one-dose screen, 48 h (100 = growth as untreated, 0 = no growth, -100 = all killed)). Details: 10 µM unless noted.
Protocol: Growth inhibition of the MDA-MB-435 human Melanoma tumor cell line is measured as a screen for anti-cancer activity. Cells are grown in 96 well plates and exposed to the test compound for 48 hours. Compounds are tested at a single concentration, which is 10^-5 M for most compounds. The reported endpoint is percent growth (GI% or GIPRCNT), where numbers from 0 - 100% represent growth inhibition, and numbers from -100% - 0 represent cell death. For example, a value of 40 represents 60% growth inhibition. A value of 0 means no net growth occurred over the course of the experiment. A value of -40 indicates 40% of cells at the beginning of the experiment died by the end of the experiment. A value of -100 means all cells are dead at the end of the experiment.
NCI-60 Human Tumor Cell Lines Screen was performed using the standard one-dose NCI protocol, which is described in more detail at https://dtp.cancer.gov/discovery_development/nci-60/default.htm.
Compounds with GIPRCNT values below 10 were considered active. Activity score was based on GIPRCNT using the following formula: […]
Score is 0 for GIPRCNT values of 100 or above, 50 for GIPRCNT values of 0, and 100 for GIPRCNT values of -100.

Row | Structure (SMILES) | growth
1 | Cc1cc2ccccc2cn1 | 101% (inactive) and 106% (inactive)
2 | O=C(O)CCCl | 109% (inactive)
3 | CC1(C)COC(=S)N1 | 101% (inactive)
4 | Cc1ccc(S(=O)(=O)c2ccccc2)cc1 | -49.8% (active)
5 | CC(C)C(C)(C)c1ccc(O)cc1 | 106% (inactive)
6 | c1ccc(-c2nc3ccccc3s2)cc1 | 110% (inactive)
7 | NN1CCOC(c2ccccc2)C1 (stereo not given) | 106% (inactive)
8 | CC1=C/C(O)CC(=O)Cc2nc(co2)C(=O)N2CCC=C2C(=O)OC(C(C)C)C(C)/C=C\C(=O)NC/C=C\1 (stereo not given) | 81.2% (inactive)
9 | CC1CCC2(C(=O)O)CCC3(C)C(=CCC4C5(C)CCC(O)C(C)(C)C5CCC43C)C2C1C (stereo not given) | 59.8% (inactive) and 103% (inactive)
10 | NC(=O)NCCCC(N)C(=O)O (stereo not given) | 107% (inactive)
11 | O=C(CO)C(O)C(O)C(O)C(O)CO (stereo not given) | 110% (inactive) and 107% (inactive)
12 | O=c1n(CC2CO2)c(=O)n(CC2CO2)c(=O)n1CC1CO1 (stereo not given) | 82.9% (inactive)
13 | Brc1ccc(SSc2ccc(Br)cc2)cc1 | 82.6% (inactive)
14 | Oc1ccc(Cc2ccccc2Cl)c(O)c1 | 107% (inactive)
15 | CCCCOC(=O)/C=C\C(=O)NC(N)=O | 99.4% (inactive)
16 | COc1ccc(C(=O)CC(c2ccccc2)C(C#N)c2ccccc2)cc1 (stereo not given) | 78.9% (inactive)
17 | Nc1nc(N)c2[nH]cnc2n1 | 84.5% (inactive)
18 | CN1CNC(=O)NC1 | 106% (inactive) and 115% (inactive)
19 | O=C(O)/C=C\C(=O)Nc1cccc2ccccc12 | 113% (inactive) and 103% (inactive)
20 | Cc1ccc(=O)[nH]n1 | 113% (inactive)

Row | Structure (SMILES) | growth
21 | CC(C)NC(=O)N/C=C(\C#N)C(N)=O | 92.6% (inactive)
22 | COc1ccc(Nc2ccc3ccccc3c2)cc1 | 22.1% (inactive)
23 | O=C1OC(c2ccccc2)=N/C1=C\c1ccccc1 | 109% (inactive)
24 | CC(=O)OCC1OC(OC(C)=O)C(OC(C)=O)C(OC(C)=O)C1OC(C)=O (stereo not given) | 105% (inactive) and 107% (inactive)
25 | CN(C)CC1CCCCCC(CN(C)C)C1=O (stereo not given) | 81.2% (inactive)
26 | CCCCOc1ccc(Nc2cc(Cl)ccc2C(=O)O)cn1 | 105% (inactive) and 107% (inactive)
27 | CC(=O)NCC(=O)c1ccc([N+](=O)[O-])cc1 | 104% (inactive)
28 | COc1ccc2cc1Oc1ccc(cc1)C[C@H]1c3cc(c(OC)cc3CCN1C)Oc1c(OC)c(OC)cc3c1[C@H](C2)N(C)CC3 | 24.7% (inactive)
29 | c1ccc2c(c1)OC1OC2Oc2ccccc21 | 115% (inactive)
30 | OC1COC(OCc2ccccc2)C(O)C1O (stereo not given) | 104% (inactive)
31 | O=[N+]([O-])c1cccc(SSc2cccc([N+](=O)[O-])c2)c1 | 102% (inactive)
32 | CCCCCCCCCCCCCCCCC(C(=O)O)C(O)(CC(=O)O)C(=O)O (stereo not given) | 102% (inactive) and -33.7% (active)
33 | CC1CCC2(OC1)OC1CC3C4CC=C5CC(O)CCC5(C)C4CCC3(C)C1C2C (stereo not given) | 116% (inactive)
34 | C#CCOC(=O)Nc1ccccc1 | 98.8% (inactive)
35 | OCC1OC(O)C(O)C(O)C1O (stereo not given) | 113% (inactive)
36 | C/C(=C\c1ccccc1)c1ccccn1 | 118% (inactive)
37 | ClCCOCCOc1ccc(C2CCCCC2)cc1 | 99.5% (inactive)
38 | O=C(/C=C/c1ccccc1)c1ccccc1 | 76.6% (inactive)
39 | O=C(Cc1ccccc1)c1ccc(O)c(Cl)c1 | 41.3% (inactive)
40 | O=c1[nH]cnc2c1ncn2C1OC(CO)C(O)C1O (stereo not given) | 121% (inactive) and 98.7% (inactive) and 90.2% (inactive)
